Bioassay records (PubChem BioAssay)
NALP3 yeast inh – NALP3 inhibition in yeast; inhibition, % at 10 µM; Yeast reconstituted NLRP3/ASC/caspase-1, beta-gal luminescence, 24 h; hit rate 0.39% among 330,000;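 active = inhibition of 50% or more; inactive = inhibition below 50%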;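 note: plate controls were induced DMSO wells for no effect and uninduced yeast grown without galactose for full effect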
PfHsp90 set2 – growth inhibition of yeast expressing Plasmodium Hsp90 | S. cerevisiae expressing PfHsp90, BacTiter-Glo ATP, 48 h; yeast lacking PDR1 and PDR3 efflux regulators | inhibition, % at 9.4 µM | hit rate 0.32% among 310,000 | AID 504621;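 active = every replicate shows inhibition above about 80%, whatever the replicate mean, limit read from the data; inconclusive = mean inhibition reaches the set limit but some replicate falls short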;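 note: 0% = DMSO neutral controls and 100% = 20 µM radicicol positive controls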
tim23-1 inh – tim23-1 yeast growth inhibition; S. cerevisiae tim23-1 growth, BacTiter-Glo luminescence, 24 h; inhibition, % at 20 µM; hit rate 1.3% among 330,000;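 active = growth inhibition of the mutant yeast at or above 50%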;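 note: temperature-sensitive mutant grown at 25 °C; plate controls were DMSO-treated mutant yeast for no effect and medium wells lacking yeast for full effect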
TIM10 inh – growth inhibitors of TIM10 yeast strain. inhibition, % at 10 µM. AID 463195. S. cerevisiae TIM10 strain growth, BacTiter-Glo luminescence, 24 h. hit rate 1.4% among 330,000;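 active = inhibition of 40% or more at the single tested concentration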;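 note: wild-type TIM10 isogenic control strain grown at permissive 25 °C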
tim10-1 inh – growth inhibitors of tim10-1 mutant yeast; S. cerevisiae tim10-1 ts strain growth, BacTiter-Glo, 24 h; inhibition, % at 20 µM; hit rate 2.2% among 330,000; AID 463190;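 active = inhibition of at least 40%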;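 note: mutant grown at 25 °C; 0% = DMSO wells with yeast and 100% = wells holding no yeast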
SKKanGAS inh – inhibitors of SKKanGAS S. pyogenes growth in kanamycin (SK-promoter or general growth effect); BacTiter-Glo, 6 h; inhibition, % at 7.5 µM; hit rate 1.3% among 300,000; AID 1662;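 active = mean replicate score, as percent of positive control median, at least 50; inconclusive = mean below 50 but one replicate at or above 50; inactive = mean and every replicate below 50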;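 note: strain carries kanamycin resistance gene driven by streptokinase promoter and grows in 40 µg/ml kanamycin; loss of luminescence reflects streptokinase promoter inhibition or plain growth inhibition; 0% = median of DMSO wells and 100% = positive control at its reference dose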
TIM10 conf – TIM10 yeast growth inhibition, confirmed; shares compounds with TIM10 inh; S. cerevisiae tim10 strain growth, BacTiter-Glo luminescence, 24 h; inhibition, % at 10 µM; hit rate 63% among 4,600; AID 463215;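 active = inhibition of yeast growth at or above a set limit in either of two replicates at 10 µM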;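 note: this counterscreen used the strain with wild-type TIM10; 0% = yeast with DMSO and 100% = medium wells lacking yeast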
tim23-1 confirm – tim23-1 yeast growth inhibition, confirmed. AID 463218. S. cerevisiae tim23-1 growth, BacTiter-Glo luminescence, 24 h. hit rate 83% among 4,400. shares compounds with tim23-1 inh. inhibition, % at 20 µM;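 active = inhibition above about 39% in either of two replicate wells at 20 µM, limit read from the data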;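 note: temperature-sensitive tim23-1 mutant grown at 25 °C; 0% = DMSO wells with yeast and 100% = medium wells without yeast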
An asterisk follows results filed as active; ? = inconclusive; · = not tested or not shown. Hits are enriched below; roughly 4.5% of the tested compounds scored in any of these assays.

SMILES	NALP3 yeast inh	PfHsp90 set2	tim23-1 inh	TIM10 inh	tim10-1 inh	SKKanGAS inh	TIM10 conf	tim23-1 confirm
Cc1c(C(=O)Oc2cccc3cccnc23)oc2ccccc12	24.7	-0.8	64.6*	53.5*	36.3	2.7	40.5*	58.3*
N/C(=N\NS(=O)(=O)c1ccccc1Cl)c1ccccn1	-5.6	13.7	5.2	-5.3	-18.3	-3.1	·	·
Cc1ccn2cc(C(=O)Nc3nnc(C)s3)nc2c1	11.8	-0.8	24.5	20.4	20.2	-2.5	·	·
CCOc1ccccc1/C=c1\sc2ncnn2c1=O	23.6	·	60.0*	43.1*	37.7	-3.2	31.7*	73.9*
Cc1ccn2cc(C(=O)Nc3ccc4c(c3)OCCO4)nc2c1	30.3	-13.0	50.3*	43.8*	29.4	-3.3	24.8	49.5*
Cc1cc(=O)n2nc(N3CCCC3C(=O)Nc3cccc(Cl)c3C)sc2n1 (configuration not stated)	-0.3	-16.8	2.8	-2.3	3.5	-1.4	·	·
Cc1cc(NC(=O)COc2ccc(C(C)(C)C)cc2)no1	15.4	-47.4	6.0	-8.0	-21.3	8.4	·	·
Cc1cc2n(n1)C(c1ccc(N(C)C)cc1)Nc1ccccc1-2 (configuration not stated)	13.8	·	55.3*	40.1*	34.2	-16.9	34.4*	63.9*
Cc1cccc(N=N/C(=C\O)C(=O)c2cccs2)c1	16.7	-56.3	58.2*	43.1*	38.2	0.0	44.8*	60.5*
COCC(=O)Nc1cc(C(=O)Nc2ccccc2)ccc1Cl	21.4	·	53.6*	41.8*	31.2	-7.1	47.4*	71.0*
C/C=C/c1ccc(OCCOCCNCc2ccccc2)c(OC)c1	26.5	1.3	5.7	11.3	5.3	5.5	·	·
O=C(C#Cc1ccccc1)c1ccco1	-28.2	104.1*	61.0*	55.7*	21.7	-3.0	68.8*	62.3*
CC(C)(C)C(=O)NC(=S)N1CCc2ccccc21	-1.1	15.7	2.8	3.0	11.9	-9.3	·	·
NC(=O)c1oc2ccccc2c1NC(=O)c1ccc([N+](=O)[O-])o1	5.0	-12.7	66.2*	56.7*	29.1	73.0*	65.7*	59.5*
N/C(=N\OC(=O)c1ccc(Cl)c([N+](=O)[O-])c1)c1ccccc1	34.1	13.3	81.4*	71.9*	33.9	-6.9	72.2*	78.3*
Cc1noc(C)c1CSCC(=O)N(C)CC(=O)Nc1cccc(F)c1	1.7	-0.1	6.9	5.4	3.8	-1.1	·	·
CN(C)C(=O)c1ccc(NC(=O)COC(=O)C2(c3ccccc3)CCCC2)cc1	5.5	8.5	22.8	20.6	32.8	·	·	·
c1nc(Nc2ccc(N3CCOCC3)cc2)c2ccsc2n1	12.1	6.6	7.3	-15.0	8.3	-4.8	·	·
O=C1c2ccccc2C(=O)c2c1ncn2-c1ccccc1	23.7	-43.2	50.0	45.7*	39.0	-13.0	3.7	44.7*
Cc1ccc2cc3cc(C(=O)NCCCN4CCCCCC4)oc3nc2c1	11.5	13.9	50.6*	58.3*	33.3	-2.4	-4.8	22.6
O=S(=O)(NCC1CCCO1)c1ccc(Br)s1 (configuration not stated)	20.3	-9.5	-5.5	10.7	6.7	4.3	·	·
CCOC(=O)/C(=C\c1ccc(OC)c(OC)c1)C(=O)c1cccnc1	27.3	29.9	59.4*	49.8*	34.6	-4.5	48.4*	56.3*
O=C1/C(=C/c2cccs2)Cc2ccccc21	-0.5	8.8	50.6*	48.3*	19.8	-5.9	-47.8	70.0*
Nc1ccc(-c2nc3ncccc3o2)c(O)c1	48.2	-10.2	57.5*	50.4*	1.2	1.2	42.8*	65.0*
O=C(NC1CCCCCC1)c1ccco1	11.8	9.0	-10.0	-12.6	-1.3	-0.4	·	·
SMILES	NALP3 yeast inh	PfHsp90 set2	tim23-1 inh	TIM10 inh	tim10-1 inh	SKKanGAS inh	TIM10 conf	tim23-1 confirm
Cc1ccc(Nc2ncccc2C(N)=O)cc1[N+](=O)[O-]	8.9	-5.9	56.1*	43.0*	23.8	-3.8	40.0*	69.3*
CC(C)OCCCNC(=O)c1c(N)n(/N=C/c2cccs2)c2nc3ccccc3nc12	-2.5	-10.6	11.3	3.4	9.4	6.9	·	·
O=C(CSc1n[nH]c(-c2cccnc2)n1)Nc1cccc(Cl)c1	3.1	0.0	-1.5	0.7	1.1	-7.8	·	·
COc1ccc(CNS(=O)(=O)c2ccc3c(c2)N(C(C)=O)CC(C)S3)cc1 (configuration not stated)	22.6	7.1	9.4	-9.4	10.4	-2.1	·	·
CC(=O)c1ccc(N2CCN(C(=O)/C=C/c3ccc4ccccc4n3)CC2)cc1	36.9	0.8	50.3*	63.9*	23.6	9.7	75.8*	39.6*
CCOc1cc(N2CCOCC2)c(OCC)cc1NC(=O)c1ccc(F)c(S(=O)(=O)N2CCOCC2)c1	15.5	-8.6	19.8	4.0	10.3	·	·	·
O=C(N/N=C/c1ccc(O)c(O)c1)c1cccc(S(=O)(=O)N2CCCCC2)c1	11.2	11.1	8.1	4.4	9.6	0.3	·	·
COc1ccc(Nc2nc(N)nc(CSC(=S)N3CCCCC3C)n2)cc1 (configuration not stated)	12.5	-11.0	53.1*	40.0	29.3	4.8	24.3	44.9*
C[C@@H](C(=O)Nc1nc(-c2ccccn2)cs1)N1C(=O)C2CCCCC2C1=O (some centres not stated)	2.1	5.5	17.4	-3.9	2.4	43.3	·	·
CCN(CC)C(=O)c1sc2nc(-c3cccs3)cc(-c3cccs3)c2c1N	21.2	-0.4	52.9*	42.7*	34.7	28.9	34.8*	43.2*
O=C(C1COc2ccccc2O1)N1CCN(c2ccc([N+](=O)[O-])cc2)CC1 (configuration not stated)	12.3	-12.2	61.0*	43.0*	35.5	·	46.9*	54.5*
CC(=O)Nc1sc2c(c1C(c1ccc(Cl)cc1)N1CCOCC1)CCCC2 (configuration not stated)	15.6	32.4	50.5*	41.2*	29.2	34.0	-53.3	55.1*
Cc1c(C2(O)CCCCC2)[nH]c2ccc(C(F)(F)F)cc12	44.6	48.8	81.6*	58.6*	38.5	·	66.5*	64.7*
Cc1ccccc1CSc1nnc(-c2cccs2)n1Cc1ccco1	-27.9	-5.3	46.2	31.1	34.2	14.7	·	·
CC(NC(=O)c1ccc([N+](=O)[O-])o1)C12CC3CC(CC(C3)C1)C2 (configuration not stated)	25.5	-21.8	61.4*	44.9*	-6.0	56.6*	59.4*	-4.7
COc1ccc(C(=O)Nc2ccccc2)cc1NC(=O)c1cccs1	20.7	2.8	50.9*	53.9*	17.6	0.0	45.0*	74.2*
O=C1Nc2ccc(Br)cc2/C1=C/C(=O)c1ccc2c(c1)OCO2	17.3	106.0*	72.6*	52.8*	16.8	-0.8	64.2*	-69.5
Cn1c(=S)n(/N=C/c2ccc3c(c2)OCO3)c2ccccc21	12.2	·	0.2	-6.6	6.7	·	·	·
CC[C@]1(C(=O)OC)[C@H]2C(=O)N(Cc3ccccc3)C(=O)[C@H]2[C@H]2CN(C)C(=NC)N21	·	3.2	23.9	-12.0	5.8	·	·	·
